Among the data in PubChem BioAssay are composite z-score and z-score values, retold here.

Experiment [1] relates to Wnt5a (protein binding on small-molecule microarray). Kind of experiment: small molecules binding Wnt5a protein – biophysical, small-molecule microarray, 635/667 nm fluorescence, primary screen (AID 1142).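 Further: fluorescence read at 667 nm with signal to noise per printed feature.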 Particulars: 635 nm fluorescence, higher = more signal.
A short description of experiment [2]: ATP-based viability of Huh7 replicon cells – cell-based, CellTiter-Glo luminescence, basal, 48 h, cytotoxicity control for HCV replication inhibitor project, primary screen (AID 1143).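 Further: Huh7 hepatoma cells carrying a hepatitis C replication reporter with no stimulus; test concentration not given here.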 Particulars: higher = more signal, called active from +8 up or from −8 down.
Experiment [3] can be described thus: Pseudomonas biofilm growth suppression – PAO1 strain, BacTiter-Glo luminescence, LB-PBS, primary screen (AID 1144). Particulars: P. aeruginosa PAO1 biofilm, 12 h, higher = more signal.
The nature of experiment [4]: basal CRE-LacZ reporter activity in PC12 – cell-based, unstimulated, primary screen (AID 1145). Conditions: no forskolin, luminescence, 4.5 h, higher = more signal, called active from +8 up or from −8 down.
Experiment [5] in a line: forskolin-driven CRE-LacZ activity in PC12 – cell-based, CRE-LacZ reporter, forskolin-stimulated, primary screen (AID 1146).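 Further: PC12 cells with 6xCRE LacZ reporter stimulated by forskolin 10 µM; beta-galactosidase reporter signal reflecting CREB driven transcription.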 Conditions: luminescence, 4.5 h, higher = more signal, called active from +8 up or from −8 down.
Experiment [6] addresses Streptavidin (Streptomyces avidinii) (UniProt P22629). Kind of experiment: compounds binding control protein streptavidin – biophysical, small-molecule microarray, 635/667 nm fluorescence, artefact control for SMM compound annotation, primary screen (AID 1147).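 Further: signal reflects streptavidin binding to arrayed compounds as a control protein.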 Particulars: higher = more signal.
The nature of experiment [7]: probe aInhba binding on compound microarray – biochemical, small-molecule microarray, 635/667 nm fluorescence, primary screen (AID 1148).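 Further: score merges 667nm spot fluorescence with signal-to-noise for antibody binding to printed compounds.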 Conditions: higher = more signal.
Experiment [8] has as its target Torsin-1A (Homo sapiens) (UniProt O14656). Description: TOR1A wild-type binding on microarray – cell lysate, small-molecule microarray, lysate, 635/667 nm, primary screen (AID 1149). Particulars: COS7 hTOR1A-WT lysate, 635 nm fluorescence, higher = more signal.
The target is the same in experiment [9]. Kind of experiment: torsin A mutant lysate binding on microarrays – cell lysate, small-molecule microarray, COS7 lysate, 635/667 nm fluorescence, primary screen (AID 1150).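 Further: score pools 667 nm emission and signal to noise measuring lysate protein binding.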 Particulars: COS7 hTOR1A mutant lysate, 635 nm fluorescence, higher = more signal.
The test system of experiment [10] is Sonic hedgehog protein (Shh). Kind of experiment: Sonic hedgehog microarray binding compounds – biochemical, small-molecule microarray, 635/667 nm fluorescence, primary screen (AID 1151).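 Further: Shh protein binding to compounds spotted on small-molecule microarray slides; score combines spot fluorescence intensity with signal-to-noise across triplicate slides.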 Conditions: 635 nm fluorescence, higher = more signal.

Molecules are shown by their SMILES. Active and inactive are the calls of the source. Unless noted, how the calls were made is not given here.

Torsin-1A (Homo sapiens), sequence (O14656 whole entry, looked up): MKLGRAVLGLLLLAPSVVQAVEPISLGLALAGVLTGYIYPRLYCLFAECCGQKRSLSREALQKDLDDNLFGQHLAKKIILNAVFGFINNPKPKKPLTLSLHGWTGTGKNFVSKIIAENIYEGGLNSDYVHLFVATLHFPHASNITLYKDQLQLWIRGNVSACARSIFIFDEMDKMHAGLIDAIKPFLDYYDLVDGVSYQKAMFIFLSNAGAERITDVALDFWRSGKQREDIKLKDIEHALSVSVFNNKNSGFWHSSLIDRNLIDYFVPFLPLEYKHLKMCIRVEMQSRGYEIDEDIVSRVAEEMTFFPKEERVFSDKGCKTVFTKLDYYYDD
Streptavidin (Streptomyces avidinii), sequence (P22629 whole entry, looked up): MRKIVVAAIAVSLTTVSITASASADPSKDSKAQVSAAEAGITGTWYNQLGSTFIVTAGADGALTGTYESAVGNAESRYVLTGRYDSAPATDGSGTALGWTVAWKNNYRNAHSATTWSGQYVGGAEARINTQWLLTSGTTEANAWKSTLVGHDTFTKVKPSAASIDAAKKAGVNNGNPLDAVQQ

For `CCCC=C(CCC)[C@@H](NC(=O)Oc1ccc(F)cc1)c1ccc(C(=O)OC)cc1`, the composite z-score in experiment [1] is 0.0931; in [6], 1.55; in experiment [7], 0.329; with Torsin-1A (Homo sapiens) [8], -0.0302; in the experiment with Torsin-1A (Homo sapiens) [9], 0.262; in [10], -0.69. The z-score in experiment [2] was -3.08 (inactive); in [3], -0.135 (inactive); in [4] it was 0.194 (inactive); in experiment [5] it was 1.43 (inactive).
For `Cc1ccc(S[C@]2(C(=O)NC(C)C)CC(=O)N(Cc3ccccc3Cl)[C@@H]2c2ccc(CO)cc2I)cc1`, the composite z-score in experiment [1] was -0.615; in experiment [6] it was -0.265; in experiment [7], -0.224; in the experiment with Torsin-1A (Homo sapiens) [8], -1.85; with Torsin-1A (Homo sapiens) [9], -1.25; in [10] it was -0.008. For the same compound, the z-score in [2] is -2.03 (inactive); in experiment [3], 0.248 (inactive); in [4], -0.374 (inactive); in experiment [5], 2.53 (inactive).
For the compound `CC(C)C[C@@H]1NC(=O)[C@H]2C[C@@H](C(=O)NCCCCCCN(C)C)[C@@H](c3ccc(O)cc3)N2C1=O`, the composite z-score in experiment [1] is 0.836; in [6], 0.189; in experiment [7], -0.147; with Torsin-1A (Homo sapiens) [8] it was 1.47; in the experiment with Torsin-1A (Homo sapiens) [9], 1.52; in [10] it was 1.97. For the same compound, the z-score was -0.29 (inactive) in experiment [2], -0.041 (inactive) in experiment [3], -0.398 (inactive) in [4] and 0.425 (inactive) in experiment [5].
Take `O=C1c2ccccc2[C@](Cc2ccccc2I)(C(=O)NC2CC2)[C@H](c2ccc(CO)cc2)N1C1CCCCC1`: the composite z-score in [1] was 0.557; in experiment [6], 1.05; in experiment [7], 0.306; in the experiment with Torsin-1A (Homo sapiens) [8] it was 0.414; with Torsin-1A (Homo sapiens) [9], 0.68; in experiment [10] it was 1.06. In addition, the z-score in experiment [2] was -3.43 (inactive); in experiment [3], 0.214 (inactive); in experiment [4], 0.531 (inactive); in experiment [5] it was 0.424 (inactive).
In the case of `COc1ccc([C@H]2C[C@H]3C(Br)=C[C@@H]2C(=O)[C@]32CO2)cc1`, the composite z-score is -0.0556 in experiment [1]; 0.256 in experiment [6]; -0.0822 in experiment [7]; -0.0733 in the experiment with Torsin-1A (Homo sapiens) [8]; -0.12 in the experiment with Torsin-1A (Homo sapiens) [9]; 0.311 in experiment [10]. Also, the z-score is 0.0402 (inactive) in experiment [2], 1.11 (inactive) in experiment [3], 2.85 (inactive) in [4] and 0.357 (inactive) in experiment [5].
On to `O=C1C2C=CC(C(O)c3ccc(F)cc3)N(Nc3ccccc3F)C2C(=O)N1c1ccccc1` (stereo not given), for which the composite z-score was -0.0864 in [1]; 0.59 in experiment [6]; 0.254 in [7]; 0.0654 in the experiment with Torsin-1A (Homo sapiens) [8]; 0.845 in the experiment with Torsin-1A (Homo sapiens) [9]; -0.166 in experiment [10]. Moreover, the z-score in experiment [2] was 0.486 (inactive); in experiment [3] it was -0.746 (inactive); in experiment [4], 0.433 (inactive); in experiment [5], 1.53 (inactive).
Turning to `C=CCOC(=O)[C@@H]1[C@H]2C(=O)O[C@H](c3ccccc3)[C@H](c3ccccc3)N2[C@H](c2ccc(OCCOC(=O)[C@@H]3C[C@@H]4C(=O)N5CCC[C@H]5C(=O)N4[C@@H]3c3ccc(O)cc3)cc2)[C@@]12C(=O)Nc1ccc(I)cc12`, the composite z-score was 0.0017 in [1]; 1.11 in experiment [6]; -0.101 in experiment [7]; 0.711 with Torsin-1A (Homo sapiens) [8]; 0.878 in the experiment with Torsin-1A (Homo sapiens) [9]; 1.82 in experiment [10]. Besides, the z-score in experiment [2] is -1.51 (inactive); in [3], -1.72 (inactive); in experiment [4] it was -1.48 (inactive); in experiment [5], -1.75 (inactive).
In the case of `C=CC[C@@]1(C(N)=O)N=C(c2ccc(OCCCO)cc2)O[C@@H]1c1ccccc1CN=[N+]=[N-]`, the composite z-score is 0.186 in experiment [1]; 0.456 in experiment [6]; 0.233 in experiment [7]; 0.183 in the experiment with Torsin-1A (Homo sapiens) [8]; 0.0254 in the experiment with Torsin-1A (Homo sapiens) [9]; -0.776 in [10]. The z-score in experiment [2] was -3.34 (inactive); in experiment [3] it was -0.58 (inactive); in experiment [4], 1.8 (inactive); in experiment [5], -1.35 (inactive).
For the compound `CC(C)(C)OC(=O)CC[C@]1(C(=O)O)N=C(c2ccc(OCCCO)cc2)O[C@H]1c1ccccc1N=[N+]=[N-]`, the composite z-score is 0.629 in [1]; 1.32 in experiment [6]; 0.825 in experiment [7]; -0.09 with Torsin-1A (Homo sapiens) [8]; 0.414 in the experiment with Torsin-1A (Homo sapiens) [9]; -0.815 in [10]. For the same compound, the z-score in experiment [2] is -0.686 (inactive); in experiment [3], 0.448 (inactive); in [4] it was -0.38 (inactive); in [5], -0.658 (inactive).
Regarding `C=C[C@H](COC(C)=O)N(C(=O)OC(C)(C)C)S(=O)(=O)c1ccc(Br)cc1`, the composite z-score in experiment [1] worked out at 0.77; in experiment [6], 0.304; in experiment [7], 0.898; with Torsin-1A (Homo sapiens) [8] it was 0.446; with Torsin-1A (Homo sapiens) [9] it was 0.31; in experiment [10], 0.457. For the same compound, the z-score is -0.121 (inactive) in [2], -0.41 (inactive) in experiment [3], 0.652 (inactive) in [4] and 1.66 (inactive) in [5].
With `Cc1ccc(S[C@]2(C(=O)NCCN3CCOCC3)CC(=O)N(Cc3ccccc3)[C@@H]2c2ccc(CO)cc2I)cc1`, the composite z-score in experiment [1] is 0.0376; in experiment [6], -0.755; in experiment [7] it was -0.0719; in the experiment with Torsin-1A (Homo sapiens) [8], -1.46; with Torsin-1A (Homo sapiens) [9] it was 0.59; in experiment [10] it was -0.685. For the same compound, the z-score in experiment [2] was -5.17 (inactive); in [3] it was -0.779 (inactive); in experiment [4] it was -0.114 (inactive); in experiment [5], 1.8 (inactive).
Turning to `C=CCOC(=O)[C@@H]1[C@H]2C(=O)O[C@H](c3ccccc3)[C@H](c3ccccc3)N2[C@H](c2ccc(OCCOC(=O)[C@@H]3C[C@@H]4C(=O)N[C@@H](CCCC[N+](C)(C)C)C(=O)N4[C@@H]3c3cccc(OCCO)c3)cc2)[C@@]12C(=O)Nc1ccc(I)cc12`, the composite z-score in [1] was 0.596; in [6], 0.337; in experiment [7], -0.122; in the experiment with Torsin-1A (Homo sapiens) [8], 0.993; in the experiment with Torsin-1A (Homo sapiens) [9], 1.15; in experiment [10], 1.99. For the same compound, the z-score was -2.13 (inactive) in experiment [2], -1.22 (inactive) in [3], 0.0084 (inactive) in experiment [4] and 1.83 (inactive) in experiment [5].
On to `C=CCOC(=O)[C@H]1[C@@H]2C(=O)O[C@@H](c3ccccc3)[C@@H](c3ccccc3)N2[C@@H](c2ccc(OCCOC(=O)[C@@H]3C[C@@H]4C(=O)N5CCC[C@H]5C(=O)N4[C@@H]3c3cccc(OCCO)c3)cc2)[C@]12C(=O)Nc1ccccc12`, for which the composite z-score in experiment [1] was 0.537; in experiment [6], -0.274; in [7] it was 0.325; in the experiment with Torsin-1A (Homo sapiens) [8] it was 0.459; in the experiment with Torsin-1A (Homo sapiens) [9], 0.767; in experiment [10], 1.56. The z-score is 0.0308 (inactive) in experiment [2], -0.0247 (inactive) in experiment [3], -0.675 (inactive) in [4] and 0.0527 (inactive) in [5].
On to `COCCOC(=O)N1C(=O)[C@@]2(c3cc(C#Cc4ccc(OC)cc4)ccc31)[C@H](C(=O)N1CCCCCCC1)[C@H]1C(=O)O[C@H](c3ccccc3)[C@H](c3ccccc3)N1[C@@H]2c1ccc(OCCO)cc1`, for which the composite z-score in [1] amounted to 0.812; in [6], 1.67; in experiment [7] it was 1.82; with Torsin-1A (Homo sapiens) [8], 1.12; with Torsin-1A (Homo sapiens) [9] it was 1.06; in [10] it was 2.15. Also, the z-score in experiment [2] is -4.68 (inactive); in experiment [3] it was -1.97 (inactive); in experiment [4], 0.0857 (inactive); in [5], -0.66 (inactive).
For `COCCOC(=O)N1C(=O)[C@@]2(c3cc(C#CCCO)ccc31)[C@H](C(=O)N1CCc3cc(OC)c(OC)cc3C1)[C@H]1C(=O)O[C@H](c3ccccc3)[C@H](c3ccccc3)N1[C@@H]2c1ccc(O)cc1`, the composite z-score in experiment [1] was 0.304; in experiment [6], 0.25; in [7] it was 0.132; with Torsin-1A (Homo sapiens) [8], 0.73; with Torsin-1A (Homo sapiens) [9], 0.538; in [10], 0.918. Besides, the z-score was -0.173 (inactive) in [2], -0.14 (inactive) in [3], -0.815 (inactive) in experiment [4] and -0.742 (inactive) in [5].
With `COc1ccc(C#Cc2ccc3c(c2)[C@]2(C(=O)N3)[C@H](c3ccccc3OCCO)N3[C@H](c4ccccc4)[C@H](c4ccccc4)OC(=O)[C@H]3[C@@H]2C(=O)O)cc1`, the composite z-score in experiment [1] came out at 0.535; in [6], 1.45; in [7], 0.909; with Torsin-1A (Homo sapiens) [8] it was 0.498; with Torsin-1A (Homo sapiens) [9], 0.659; in experiment [10] it was 2.06. Moreover, the z-score in experiment [2] was -4.91 (inactive); in [3], -1.66 (inactive); in [4] it was -1.16 (inactive); in experiment [5], 4.03 (inactive).
In the case of `CN1C(=O)C2C=CC(C(O)c3cc(C(F)(F)F)cc(C(F)(F)F)c3)N(N3CCCCC3)C2C1=O` (stereo not given), the composite z-score is 0.209 in experiment [1]; -0.0121 in experiment [6]; 0.0047 in experiment [7]; -0.083 in the experiment with Torsin-1A (Homo sapiens) [8]; 0.502 in the experiment with Torsin-1A (Homo sapiens) [9]; 0.035 in experiment [10]. The z-score in experiment [2] was 0.401 (inactive); in [3] it was -0.15 (inactive); in experiment [4], 0.44 (inactive); in [5], -0.411 (inactive).
Regarding `NCCCCCNC(=O)[C@@H]1C[C@@H]2C(=O)N[C@@H](Cc3ccccc3)C(=O)N2[C@@H]1c1cccc(OCCO)c1`, the composite z-score was 0.0984 in experiment [1]; 0.44 in experiment [6]; -0.182 in experiment [7]; 0.89 with Torsin-1A (Homo sapiens) [8]; 0.373 with Torsin-1A (Homo sapiens) [9]; 0.867 in experiment [10]. In addition, the z-score is 0.213 (inactive) in [2], 0.205 (inactive) in [3], 0.415 (inactive) in experiment [4] and 0.201 (inactive) in experiment [5].
